Out of some 62,000 compounds screened, about 95 (0.2%) were called active. This is one part of a sample in which actives are shown more often than they occur.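 How the source made its calls: active means inhibition above 20% in each of the two mixture wells holding the compound; inactive means inhibition of 20% or less in either well.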
biological target: Cathepsin G (Homo sapiens) (UniProt P08311); test: human cathepsin G inhibitors, primary screen, biochemical, pooled compound mixtures, AMC fluorescence (AID 581); conditions: purified enzyme, AMC-tetrapeptide fluorescence, stronger effect = higher value, screened at 5 µM (by protocol);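 further: 0% = enzyme control without mixture and 100% = blank lacking enzyme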
Sequence (P08311 21-244 limits assumed): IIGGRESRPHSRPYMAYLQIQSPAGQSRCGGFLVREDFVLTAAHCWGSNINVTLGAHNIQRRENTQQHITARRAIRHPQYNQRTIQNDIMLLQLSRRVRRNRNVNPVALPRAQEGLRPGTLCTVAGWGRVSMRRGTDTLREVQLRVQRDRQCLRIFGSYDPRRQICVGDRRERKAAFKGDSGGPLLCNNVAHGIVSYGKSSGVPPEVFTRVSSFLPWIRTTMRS

inhibition, inactive:
COCCCNC(=O)CCc1nc2cccnc2n1Cc1ccc(OC)cc1 11.7%, COc1cccc2cc(C(C)N(CCCN3CCOCC3)C(=O)Nc3ccc(Cl)cc3)oc12 (stereo not drawn) 1.68%, COc1ccccc1N1CC(O)=C(c2nc3ccccc3s2)C1=N -0.35%, CC1(C)CC(=O)C(C=NCCC2=CCCCC2)=C(O)C1 6.17%, NC(=O)CCCC1=NS(=O)(=O)c2ccccc2N1 4.5%, CC(=O)CCS(=O)(=O)c1ccc(C)c(C)c1 -14.8%, Cc1cc(Br)ccc1NC(=O)C1CCCO1 (stereo not drawn) 9.61%, O=C(CCCN1C(=O)CSc2ncccc21)N1CCN(c2cccc(C(F)(F)F)c2)CC1 1.22%, COc1cccc(N(C(=O)c2ccn[nH]2)C2(C(=O)Nc3c(C)cccc3C)CCCCC2)c1 8.21%, CCOC(=O)C1CCCN(C(=O)c2ccc(CS(=O)(=O)c3ccc(Br)cc3)o2)C1 (stereo not drawn) 7.41%, CCC(C)n1[nH]c(=O)cc1N (stereo not drawn) 0.53%, CSCCC1NC2(C(=O)Nc3ccc(Cl)cc32)[C@@H]2C(=O)N(C3CCCC3)C(=O)[C@H]12 (stereo partly drawn) 17.3%, CC1(C)CC(=O)C=C(NC2CC(C)(C)NC(C)(C)C2)C1 6.34%, COCCOC(=O)C1=C(C)Nc2nc(C)nn2C1c1ccccc1 (stereo not drawn) -6.8%, Cc1nnc(SCC(=O)NCCOc2ccc(Cl)cc2)n1-c1ccccc1 6.24%, COc1ccc(N2C(=O)C3CCCN3C2c2cccc(OC)c2)cc1 (stereo not drawn) -5.7%, O=c1c2ccccc2[nH]c(=S)n1CCN1CCC(=C(c2ccc(F)cc2)c2ccc(F)cc2)CC1 13.1%, CCN(CCCNC(=O)C1CCN(S(=O)(=O)c2cnc[nH]2)CC1)c1ccccc1 14.4%, COc1cc(Br)cc(/C=N/c2ncn[nH]2)c1O 10.2%, Cc1nnc(NC2=NCCCCC2)o1 -1.69%, COc1ccc2occ(C(=O)c3ccc(N=C(C)N(C)C)cc3)c2c1 -7.35%, O=C1CCC(C(=O)Nc2ccc(OC(F)F)cc2)N1 (stereo not drawn) 1.46%, O=C(O)CN1C(=O)CC(Cc2ccccc2)C1=O (stereo not drawn) -0.115%, Cc1ccc2cc3cc(C(=O)N4CCCCCC4)oc3nc2c1 8.2%, COc1ccc(CCN=C2SCC(=O)N2C)cc1OC 11.6%, COCC(=O)Nc1nnc(COc2ccccc2)s1 -21.9%, Cc1cc(C)c(C)c(S(=O)(=O)Nc2ccc(O)cc2)c1C -0.38%, CSc1ccc(S(=O)(=O)Nc2cccc(F)c2)cc1 -1.91%, O=c1ccn(Cc2ccccc2Cl)cc1 -1.12%, CCOc1c(N2CCCCC2)c(=O)c1=O -3.4%, O=C1Nc2c(Br)cc(Br)cc2C1(O)N1CCOCC1 (stereo not drawn) 1.49%, O=C1N(Cc2ccc3c(c2)OCO3)c2ccccc2C1(O)c1c[nH]c2ccccc12 (stereo not drawn) 1.27%, COc1ccc(C(=O)Nc2ccc(S(=O)(=O)Nc3onc(C)c3C)cc2)cc1OC -6.97%, CC1(N2CCOCC2)CC2(O)C(=[N+]1[O-])CCc1nonc12 (stereo not drawn) 11.9%, O=C(O)C1CC=C(Cl)CC1C(=O)NCc1ccccc1 (stereo not drawn) 12.7%, Cc1occc1C(=O)Nc1nnc(-c2ccncc2)s1 39.2%, COc1ccc(OC)c(C(=O)c2coc3ccc(OC)cc23)c1 -10.9%, Cc1cc(=O)[nH]c(SCc2cc(Cl)ccc2OC(F)F)n1 8.17%, O=C(NC1(C(F)(F)F)N=C2SCCN2C1=O)c1ccco1 (stereo not drawn) 3.45%, ON=C1/C(=N\O)CC2(C/C1=N/O)OCCO2 -0.38%, COc1ccc2c(c1OC)C(=O)N(c1ncn[nH]1)C2 -3.84%, CC(=O)N1C(=O)C2(Nc3ccccc3N2)c2ccccc21 -1.99%, Cc1cccc(-n2c(Cc3cc(=O)[nH]c(=O)[nH]3)nnc2SC(C)C)c1 10.3%, O=C(CNCCO)NC12CC3CC(CC(C3)C1)C2 11.2%, Cc1cc(N=CC2=C(O)CCCC2=O)no1 14.9%, c1ccc2c(c1)OCC(c1nn3cnnc3s1)O2 (stereo not drawn) 1.56%, CCN(CC(=O)Nc1ccc2c(c1)OCCO2)Cc1cc(=O)oc2cc(C)c(C)cc12 1.52%, COc1ccc2nc(NC(=O)c3ccc(Br)s3)sc2c1 10.8%, Cc1cc(C(=O)Nc2c(C)n(C)n(-c3ccccc3)c2=O)cs1 8.47%, O=C(c1ccco1)N1CCN(C(=O)C2CC(c3ccc(F)cc3)=NO2)CC1 (stereo not drawn) 2.3%, O=C(c1cnn2ccccc12)N1CCc2ccccc21 10.9%, Cc1cccc(-n2c(O)c(C=Nc3ccccc3N)c(=O)[nH]c2=O)c1 -2.9%, Cn1c(SCc2c(F)cccc2Cl)nnc1-c1cnccn1 3.17%, COc1ccc(OCCCON2C(=O)c3ccccc3C2=O)cc1 -4.08%, CCOC(=O)c1c(NC(=O)CSc2nnc(Cc3csc(N)n3)n2C)sc(C)c1C -4.19%, CC(=O)N(CC1CCCO1)C1(C(=O)NC2CCCC2)CCCCC1 (stereo not drawn) 10.3%, CC(=O)c1c(C)n(-c2ccc(N(C)C)cc2)c2ccc(OCC(N)=O)cc12 8.67%, O=C1CCc2cc(S(=O)(=O)N3CCC(C(=O)NCc4ccccc4Cl)CC3)ccc2N1 11%, Cc1ccc(S(=O)(=O)N(C)CC(=O)NC2CCCC2)cc1 1.06%, O=C(CC1CCCCC1)Nc1c2c(nn1-c1ccc(F)cc1)CS(=O)(=O)C2 -0.2%, COc1ccc(OC)c(NC(=O)CN2CCN(C(=O)c3ccco3)CC2)c1 9.79%, CCC(=O)N1CCc2cc(S(=O)(=O)NC(C(=O)N3CCc4ccccc4C3)C(C)C)ccc21 (stereo not drawn) 4.46%, CN1CCN(c2nc3c(c(=O)[nH]c(=O)n3C)n2Cc2cccc3ccccc23)CC1 14.6%, C1=C(N2CCOCC2)/C(=C/c2nc3ccccc3[nH]2)CC1 12.8%, COc1ccc2c(c1)CCc1c(C(=O)N3CCCC3)noc1-2 18.8%, O=C1N=C(N2CCOCC2)CS1 -2.67%, CCOc1ccc(CC(=O)Nc2ccc(S(=O)(=O)Nc3cc(C)on3)cc2)cc1OCC 6.78%, CCCCNC(=O)CSc1nccn1Cc1ccccc1 -4.63%, CCN1CCN(C(=O)c2ccccc2N(C)S(=O)(=O)c2ccc(C)cc2)CC1 3.35%, Fc1ccc(Br)cc1/C=N/n1cnnc1 -0.86%, COCCNc1nc(-n2nc(C)cc2C)nc2sc3c(c12)CCCC3 -7.79%, CC1CN(C2CCCCC2)c2nc3c(c(=O)n(C)c(=O)n3C)n2C1 (stereo not drawn) -2.58%, CC(=O)N1CSCC1C(=O)O (stereo not drawn) 10.9%, CCN(c1ccc2c(c1)OCO2)S(=O)(=O)c1cc(Br)cc2c1N(C(=O)C1CC1)CC2 2.07%, O=C1CC(c2ccccc2)CC(O)=C1C=NCCN1CCOCC1 (stereo not drawn) 14.8%, CN(c1nc2ccccc2n2c(-c3ccco3)nnc12)S(=O)(=O)c1ccccc1 -5.29%, O=C(O)CSC(NC(=O)c1cccnc1)(C(F)(F)F)C(F)(F)F 4.23%, CC1CCCC(C)N1C(=O)CN1CCN(c2nc(-c3ccc(F)cc3)cs2)CC1 (stereo not drawn) -39.9%, Cc1cccc(NC(=O)C2CCN(S(=O)(=O)c3cccc4cccnc34)CC2)c1 10.6%, CCC(C)Sc1nc(C)nc2c1c(=O)n(C)c(=O)n2C (stereo not drawn) 8.64%, O=C(c1cc(-c2cccc(O)c2)on1)N1CCc2ccccc2C1 5.56%, CCC1SC2=NCCN2C1(O)c1ccc(Cl)cc1 (stereo not drawn) 1.99%, COCCCn1c2nc3ccccc3nc2c2c(=O)n(Cc3ccc(Cl)cc3)c(C)nc21 7.46%, O=C(CCCC(=O)N(CC(=O)NC1CCCC1)Cc1ccccc1Cl)Nc1ccccn1 7.61%, COc1ccc(C2C(C#N)=C(N)Oc3n[nH]c(C)c32)cc1CN1CCN(c2ccc(F)cc2)CC1 (stereo not drawn) -3.59%, Cc1cc2c(cc1C)NC(c1ccccn1)C1=C(CC(C)(C)CC1=O)N2 (stereo not drawn) 9.5%, C[C@H](NC(=O)NCCc1ccccc1)C(=O)O 2.02%, O=C(Nc1cc(=O)[nH]c2ncnn12)c1ccccc1Cl -3.08%, CCOC(=O)c1ccc(NC(=O)CSc2ncccn2)cc1 -1.62%, Cc1cccc(NC(=O)CSc2nnc(CCCCCNC(=O)OC(C)(C)C)o2)c1C 6.06%, COCCn1c(SCC(=O)Nc2cc(Cl)ccc2OC)nc2c(c1=O)SC(C)C2 (stereo not drawn) 9.03%, Cc1cccc(NC(=O)COc2ccc(Br)cc2C)n1 2.75%, CCCNC(=O)Nc1ccccc1C(=O)Nc1ccc(OC)cc1 4.04%, COC(=O)c1cc(NC(=O)CN2CCC(C(N)=O)(N3CCCCC3)CC2)cc(C(=O)OC)c1 -6.63%, COc1ccccc1C(=O)n1nc(-c2ccccc2)nc1N 7.93%, Cc1ccc(-c2nc(CS(=O)CC(=O)NC3CCCC3)c(C)o2)cc1 (stereo not drawn) -3.33%, CC(C)(C)n1nnnc1C(c1ccc2ncccc2c1)N1CCSCC1 (stereo not drawn) -7%, COCCCN1C(=O)c2ccc(C(=O)Nc3ccc(OC)cc3OC)cc2C1=O -4.08%, CCSC1=C(C#N)C(=O)n2c1cc1c2CCCC1 0.675%, CN(C(=O)c1ccccn1)c1nnc(-c2ccccn2)s1 10.6%, CN(C)c1cc(N)c2ccccc2n1 (tested in a mixture with another compound) 2.17%, O=C(O)CN(Cc1ccco1)S(=O)(=O)c1ccc(F)cc1 6.5%, Cc1ccc(CNC(=O)C2CCCN(S(C)(=O)=O)C2)cc1 (stereo not drawn) -3.54%, CC(C)=C(NC(=O)c1ccco1)C(=O)NCCc1nc2ccccc2[nH]1 9.21%, COC(=O)c1ccc(OC(=O)c2nn(C)cc2Cl)c(OC)c1 1.08%, CCN(CC)C(=O)C1CCC(C)(C(=O)O)C1(C)C (stereo not drawn) 11.2%, CCc1nc2oc3ccccc3c(=O)c2c(=O)n1Cc1ccc(OC)cc1 -20.5%, CCCCCN(C(=O)NC(=O)Nc1ccccc1C)S(C)(=O)=O 3.6%

Source: PubChem BioAssay AID581 (PCMD, 2007)
